Our source for the outcome and AC50 values is PubChem BioAssay (EPA / NIEHS).

Assay [1] in a line: CCTE_Shafer_MEA_dev_firing_rate_mean: CCTE's Neural Network Formation Assay for Mean Firing Rate, Shafer Lab (AID 2284031). The method in brief:
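Steps: seed rat cortical cells (1.5 x 10^5/well) with laminin on PEI-coated MEA; dose day 0; record DIV 5/7/9/12, full media and compound exchange after DIV 5 and 9 recordings; compute well-mean firing rate AUC.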

Assay [2] can be described thus: CCTE_Shafer_MEA_dev_per_burst_spike_percent: CCTE's Neural Network Formation Assay for Percent of Spikes in a Burst, Shafer Lab (AID 2284032). The method in brief:
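Value is trapezoidal AUC over recordings on days 5, 7, 9 and 12 of the well-mean fraction of spikes falling in single-electrode bursts; rat cortical cultures exposed continuously from plating, treatment renewed DIV 5 and 9, fitted downward against DMSO.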

Assay [3] in a line: CCTE_Shafer_MEA_dev_active_electrodes_number: CCTE's Neural Network Formation Assay for Number of Active Electrodes, Shafer Lab (AID 2284040; active = hit-call score of the fitted dose curve at least 0.9, where 1 is the maximum). The method in brief: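 Counts electrodes per well firing at least 5 spikes/min, recorded on days 5, 7, 9 and 12 in rat cortical cultures dosed continuously from plating (treatment refreshed DIV 5, 9). Value is the area under the curve over recordings, fitted downward relative to DMSO.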

Assay [4] in a line: CCTE_Shafer_MEA_dev_burst_rate: CCTE's Neural Network Formation Assay for Burst Rate, Shafer Lab (AID 2284042). The method in brief:
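Rat primary cortical cultures on PEI/laminin MEA; compound from plating, re-dosed at DIV 5, 9 media change. Single-electrode bursts/recording length, well mean of active electrodes; AUC over DIV 5–12 recordings; loss-of-signal vs DMSO.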

A short description of assay [5]: CCTE_Shafer_MEA_dev_bursting_electrodes_number: CCTE's Neural Network Formation Assay for Number of Bursting Electrodes, Shafer Lab (AID 2284043; active = hit-call score of the fitted dose curve at least 0.9, where 1 is the maximum). An outline of the steps:
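Counted: electrodes with burst rate ≥1 per 2 min in each well. Cells: primary rat cortex, 1.5 x 10^5/well, on 16-electrode MEA wells. Exposure: DIV 0–12, compound renewed DIV 5 and 9. Recording days 5, 7, 9, 12; AUC vs DMSO baseline.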

The nature of assay [6]: CCTE_Shafer_MEA_dev_per_burst_interspike_interval: CCTE's Neural Network Formation Assay for Burst Interspike Interval, Shafer Lab (AID 2284044). An outline of the steps:
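Readout is the average time between spikes inside single-electrode bursts, taken as a well mean across bursting electrodes. Cortical neurons from rat developed networks on MEA plates under continuous 12-day exposure; recordings on days 5, 7, 9 and 12 were integrated by trapezoidal AUC.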

A short description of assay [7]: CCTE_Shafer_MEA_dev_burst_duration_mean: CCTE's Neural Network Formation Assay for Mean Burst Duration, Shafer Lab (AID 2284045). An outline of the steps:
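Network-formation assay in primary rat cortical neurons; treatment spans twelve days of development. Mean burst duration per well is integrated by trapezoidal AUC and fitted in the loss-of-signal direction against DMSO baseline.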

Assay [8] in a line: CCTE_Shafer_MEA_dev_interburst_interval_mean: CCTE's Neural Network Formation Assay for Mean Interburst Interval, Shafer Lab (AID 2284046).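 Also: well-mean interburst interval of bursting electrodes as AUC over four recording days; curve fitted for decrease in interburst interval relative to DMSO.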 The method in brief:
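Rat cortical neurons, 1.5 x 10^5 cells/well, 48-well MEA; compound from day 0 through DIV 12, media and treatment renewed DIV 5/9. Recordings DIV 5, 7, 9, 12; well-mean interburst interval → trapezoidal AUC, loss direction vs DMSO.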

Assay [9] in a line: CCTE_Shafer_MEA_dev_inter_network_spike_interval_mean: CCTE's Neural Network Formation Assay for Mean Inter-network Spike Interval, Shafer Lab (AID 2284047). The method in brief: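 Primary rat cortical neurons on PEI-coated 48-well MEAs (16 electrodes/well) were exposed from plating day 0 to DIV 12, with dosing renewed at DIV 5 and 9. Recordings at DIV 5, 7, 9, 12 were collapsed by trapezoidal AUC, loss-of-signal fit vs DMSO.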

A short description of assay [10]: CCTE_Shafer_MEA_dev_network_spike_number: CCTE's Neural Network Formation Assay for Number of Network Spikes, Shafer Lab (AID 2284048). The method in brief:
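Extracellular recordings from 16-electrode wells track network formation in rat cortical cultures under continuous treatment from plating. The endpoint is network spike number, expressed as AUC across DIV 5–12 relative to DMSO vehicle.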

Assay [11] in a line: CCTE_Shafer_MEA_dev_network_spike_peak: CCTE's Neural Network Formation Assay for Mean Number of Electrodes in Network Spike, Shafer Lab (AID 2284049). The method in brief:
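Continuous 12-day exposure of rat cortical cultures, starting at plating, on MEA plates. Endpoint: electrodes participating in network-spike peaks, AUC across DIV 5–12, DMSO as negative control.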

A short description of assay [12]: CCTE_Shafer_MEA_dev_spike_duration_mean: CCTE's Neural Network Formation Assay for Mean Spike Duration, Shafer Lab (AID 2284051).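 Also: mean network spike duration pooled as area under curve over DIV 5 to 12 recordings.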 An outline of the steps:
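Rat cortical primary cultures, 48-well MEA (16 electrodes/well); compound from plating, renewed DIV 5, 9. Network spike duration (AxIS adaptive detector) recorded DIV 5/7/9/12, combined as trapezoidal AUC; loss direction vs DMSO.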

Assay [13] can be described thus: CCTE_Shafer_MEA_dev_network_spike_duration_std: CCTE's Neural Network Formation Assay for Standard Deviation of Network Spike Duration, Shafer Lab (AID 2284052).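 Also: area under curve of spike duration SD across recording days 5 to 12; hits are decreases in network spike duration SD versus DMSO vehicle.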 An outline of the steps: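 Rat cortical cultures, 1.5 x 10^5 cells/well, exposed continuously from plating to DIV 12 with media/compound renewal at DIV 5, 9. Spontaneous activity recorded DIV 5/7/9/12, AxIS adaptive spike detector; AUC across days; negative direction vs DMSO.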

The nature of assay [14]: CCTE_Shafer_MEA_dev_per_network_spike_spike_number_mean: CCTE's Neural Network Formation Assay for Mean Number of Spikes in a Network Spike, Shafer Lab (AID 2284053). An outline of the steps: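 Rat cortical primary cultures on 48-well MEA; compound from day 0, re-dosed with full media change DIV 5, 9. Recorded DIV 5, 7, 9, 12; spikes in 0.05 s window at network-spike peak ÷ total network spikes; AUC; loss vs DMSO.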

A short description of assay [15]: CCTE_Shafer_MEA_dev_per_network_spike_spike_percent: CCTE's Neural Network Formation Assay for Percent of Spikes in a Network Spike, Shafer Lab (AID 2284054). The method in brief:
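Developing networks of rat cortical neurons are dosed at day 0 and recorded extracellularly four times up to day 12. The endpoint is the area under the curve of percent spikes in network spikes, fitted in the negative direction relative to DMSO.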

Assay [16] is described as follows: CCTE_Shafer_MEA_dev_correlation_coefficient_mean: CCTE's Neural Network Formation Assay for Mean Correlation Coefficient, Shafer Lab (AID 2284093). The method in brief:
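Rat cortical cultures, 1.5 x 10^5 cells/well, dosed from day 0 for 12 days. Spontaneous spikes recorded DIV 5/7/9/12; electrode-pair correlation coefficients averaged, AUC taken. Fit in loss direction vs DMSO.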

A short description of assay [17]: UKN2_HCS_IMR90_neural_migration: University of Konstanz (UKN) Leist Lab Neural Crest Cell Migration Assay in human induced IMR90 Pluripotent Stem Cells (UKN2) (AID 2284204). Conditions: actives raise or lower the signal. An outline of the steps: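 Using a 96-well stopper format with PLO/laminin/fibronectin coating, neural crest cells from iPSC migrate in cytokine-supplemented N2-S medium; after 24 h, chemicals are applied for a further 24 h, then cells are imaged after dye staining.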

The nature of assay [18]: IUF_NPC1b_proliferation_BrdU_72hr: Leibniz Research Institute for Environmental Medicine (IUF) 72-hour Neural Progenitor Cell Bromodeoxyuridine (BrdU) Proliferation Assay (NPC1b) (AID 2284207). The method in brief:
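Neural progenitor spheres of human fetal origin are treated for three days; BrdU added for the last 16 h is quantified by luminescence ELISA, with DMSO as baseline and EGF/FGF omission as positive control.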

Assay [19] is described as follows: IUF_NPC1a_proliferation_area_72hr: Leibniz Research Institute for Environmental Medicine (IUF) 72-hour Neural Progenitor Cell Proliferation Area Assay (NPC1a) (AID 2284208). An outline of the steps: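 hNPC spheres (human fetal cortex, GW 16-19), one per poly-Hema U-bottom well; EGF+FGF medium; dosed day 0, no re-dosing; 72 h, 37C, 5% CO2; phase-contrast sphere area; DMSO = baseline; minus-GF = positive ctrl.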

A short description of assay [20]: IUF_NPC1_viability_72hr: Viability Assessment at 72 hours in the Leibniz Research Institute for Environmental Medicine (IUF) Neural Progenitor Cell Proliferation Assay (NPC1) (AID 2284209). An outline of the steps: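 Spheres of primary human neural progenitors were plated singly in proliferation medium and treated for 72 h. Mitochondrial reduction of resazurin was then measured by fluorescence and analysed against DMSO controls.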

The nature of assay [21]: CCTE_Mundy_HCI_Cortical_Synap_Neur_Matur_NeuriteSpotCountPerNeuriteLength: CCTE's Synaptogenesis and Neurite Maturation Assay in rat cortical cells for Neurite Spot Count per Neurite Length, Mundy Lab (AID 2284210). An outline of the steps:
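Neurite-associated synapse density (synaptophysin puncta per unit neurite length) is measured by fluorescence high-content imaging in rat cortical cultures treated from DIV 7 and fixed at DIV 12, with DMSO as negative control.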

The nature of assay [22]: CCTE_Mundy_HCI_Cortical_Synap_Neur_Matur_BPCount: CCTE's Synaptogenesis and Neurite Maturation Assay in rat cortical cells for Branch Point Count, Mundy Lab (AID 2284211). An outline of the steps: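 HCI read-out of branch points from MAP2/synaptophysin/Hoechst immunofluorescence; rat cortical cultures, AraC DIV 5, dosing DIV 7, fixed DIV 12; fit in positive direction vs DMSO baseline.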

Assay [23] is described as follows: CCTE_Mundy_HCI_Cortical_NOG_NeuriteCount: CCTE's Neurite Outgrowth Assay in rat cortical cells for Neurite Count, Mundy Lab (AID 2284212).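 Also: cells fixed about two days after chemical exposure began.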 The method in brief:
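Rat cortical primary cells; compound added 2 h post-plating, 1/10 dilution of working solution. Anti-betaIII-tubulin/AF488 ICC; ArrayScan neurite count vs DMSO.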

Inconclusive results are not listed. The source made the active and inactive calls. The calls were made as follows, unless noted: active = hit-call score of the fitted dose curve at least 0.9, where 1 is the maximum; inactive = score below 0.9.

Take `CC(C)c1nn(C(=O)NC(C)(C)C)c(=O)n1N`: the result in assay [1], in [2], in assay [3], in [4], in assay [5] and in assay [6] was inactive. In addition, the result in [7], in [8], in assay [9], in assay [10], in [11] and in [12] was inactive. Further, the compound was called inactive in assay [13], in [14], in assay [15], in assay [16], in assay [17] and in [19]. Moreover, the compound was classed as inactive in assay [20], in assay [21], in [22] and in [23]. The AC50 in [18] was 2.01 µM (active).
